# Assay outcomes from PubChem BioAssay.
# In the library only some 0.51% were active in any assay of this set; here they are far more common.
# Epigenetic derep: epigenetic control regulation, reporter derepression; murine LDR cells, GFP reporter derepression, 30 h; Potency, µM (series often up to 53.9 µM), for inactives: at the highest dose GFP activation, usual class: activators; 280,000 compounds, 0.2% hits; further: % of control where 0% means no effect; nearly all actives have a fitted effect of over 60% in size
#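 Readout is the number of GFP-expressing murine LDR cells, counted by cytometry following washing. Cells were treated with compound for 30 h at 37 C; the stably integrated CMV-GFP locus is normally silent.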
# Vif-A3G inh: inhibitors of Vif-APOBEC3G interaction; HeLa A3G-eYFP + Vif (tagged APOBEC3G with the HIV-1 protein that degrades it), YFP fluorescence, overnight; Potency, µM (top dose mostly 46.1 µM), inactives show top-dose activity, negative = active, actives largely listed as inhibitors; Q9HC16; 410,000 compounds, 0.076% hits; further: on the % scale 0 is the no-effect control and ±100 the full control effect; nearly all actives have a fitted effect of over 60% in size
# Target sequence (Q9HC16 whole entry, looked up): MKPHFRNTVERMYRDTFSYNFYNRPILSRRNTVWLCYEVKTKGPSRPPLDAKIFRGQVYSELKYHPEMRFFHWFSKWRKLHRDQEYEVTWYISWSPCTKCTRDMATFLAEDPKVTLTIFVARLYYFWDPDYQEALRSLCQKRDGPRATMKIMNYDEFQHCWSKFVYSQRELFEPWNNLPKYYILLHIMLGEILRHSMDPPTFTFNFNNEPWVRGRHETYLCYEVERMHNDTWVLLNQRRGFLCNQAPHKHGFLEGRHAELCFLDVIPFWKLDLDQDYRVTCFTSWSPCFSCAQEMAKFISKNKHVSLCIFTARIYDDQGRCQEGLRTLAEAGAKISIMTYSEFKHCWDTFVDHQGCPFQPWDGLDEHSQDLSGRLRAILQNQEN
#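 HeLa cells stably expressing Vif and C-terminally eYFP-tagged A3G, seeded overnight at 37 deg C, then exposed to compound by pintool overnight at 37 deg C. Rise in yellow fluorescence (Ex 488/Em 500-530, Acumen) marks blocked Vif-driven A3G degradation.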
# Vif-A3F inh: Vif-A3F binding inhibition. AID 602313. Potency, µM (series often up to 46.1 µM), without a hit: at the top dose activity, negative = active. 390,000 compounds, 0.2% hits. HeLa A3F-eYFP + Vif (tagged APOBEC3F with the HIV-1 protein that degrades it), YFP fluorescence increase; further: % of control where 0% means no effect; nearly all actives have a fitted effect of over 65% in size
#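 HeLa cells stably expressing Vif plus C-terminally eYFP-tagged A3F were seeded, incubated overnight at 37 deg C, dosed with compound, incubated overnight again at 37 deg C. Yellow fluorescence (Ex 488/Em 500-530) reported blocked Vif-mediated A3F-eYFP degradation.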
# PINK1 modulator: modulators of PINK1 expression; PINK1 immunofluorescence, high-content cytometry, 24 h; Potency, µM (titrated, usually from 76.6 µM), for inactives: at the highest dose activation (PINK1 increase), hits mostly activators; 410,000 compounds, 0.2% hits; AID 624263; active means well fitted activation curve with a large enough effect; inconclusive means small, poorly fitted or top-dose-only effect; cell line not stated here; further: % of control where 0% means no effect; nearly all actives have a fitted effect of over 65% in size
#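 Fluorescence from anti-PINK1 antibody, together with nuclear and cell stains, was scanned on a laser-scanning cytometer. Before staining, stable-line cells were incubated 24 hours with compounds at 5 concentrations; primary antibody 12 h at 10 degrees C.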
# * hit, by the source's call; u = inconclusive; x = not tested or not shown; [ ] = remark or other dose. Unless noted, the call rests on the fitted dose curve; in most records, active means well fitted curve in the direction sought with a large enough effect; inconclusive means small, poorly fitted or top-dose-only effect, or another doubt; inactive means no such curve, though single readings can be large; an effect the other way counts as inactive or inconclusive. Potency means the concentration at half of the fitted maximal effect.
SMILES,Epigenetic derep,Vif-A3G inh,Vif-A3F inh,PINK1 modulator
COc1cc(/C=C2\CC(C(C)(C)C)C/C(=C\c3cc(OC)c(OC)c(OC)c3)C2=O)cc(OC)c1OC (stereo unspecified),x,8.9µM*,u,0%
CN1C2C=C3C(C#N)=C(N)C(C#N)(C#N)[C@H](c4c(F)cccc4F)[C@H]3C1CC2 (stereo partly specified),3%,-2%,-1%,1%[38.3 µM]
COc1cc(OC)c(/C=C/c2cc3ccccc3c[n+]2C)c(OC)c1,x,-5%,x,11µM*
COc1ccc(C2=CC3=C(Br)C(=O)C(C)(OC(=O)c4ccc(Cl)nc4)C(=O)C3=CO2)cc1 (stereo unspecified),-1%,0%,-3%,14µM*
COc1cc(/C=C/C(=O)/C=C(O)/C=C/c2ccc(O)c(OC)c2)ccc1O,32µM*,u,-4%,u
Cc1ccc2c(c1)N(C)/C(=C/c1cccc[n+]1CCO)S2,x,u,13µM*,4%
COc1cc(C)c(CN2CCOc3ccc(C(O)c4cccnc4)cc3C2)cc1C (stereo unspecified),x,x,x,0%
CSc1nc(SCC(=O)NCc2ccco2)c2c3c(sc2n1)COC(C)(C)C3,-5%,u,-7%,13µM*
Cc1ccc(CSc2ncc(Cl)c(C(=O)Nc3sc4c(c3C(N)=O)CCCC4)n2)cc1,u,4%,2%,4%
COCC(=O)Nc1cc(C(=O)N2CC3(C)CC2CC(C)(C)C3)c2c(c1)nc(-c1ccncc1)n2C (stereo unspecified),x,x,x,0%
CC[N+](CC)(CC)c1ccc(/C=C/c2ccc3ccccc3n2)cc1,x,10%,x,u
Cc1ccc2nc(-c3ccc(C)o3)c(NC3CCCC3)n2c1,x,x,x,0%
COC(=O)c1cc(CNC(=O)c2ccccc2)cc(NC(=O)c2ccccc2OC)c1,x,x,x,1%
Oc1cc(-c2ccc(N3CCCCC3)nc2)cc2cccnc12,x,3%,u,13µM*
CCOc1ccc(Nc2oc(/C=C/c3ccc(OC)c(OC)c3)nc2C#N)cc1,32µM*,3%,0%,3%
CCCCn1c(NC(=O)c2ccco2)c(S(=O)(=O)c2ccc(C)cc2)c2nc3ccccc3nc21,2%,u,25µM*,1%
COc1ccccc1C1CN(CC(=O)N2CCC(N3CCOCC3)CC2)Cc2ccccc2O1 (stereo unspecified),x,x,x,-1%
O=C(OCC12CC3CC(CC(C3)C1)C2)c1ccc(NCc2cc(O)ccc2O)cc1,x,-15%,22µM*,-2%
CC(C)c1ccc(C2C(C#N)=C(N)N3C(=C2C#N)Sc2ccccc23)cc1 (stereo unspecified),20µM*,x,x,x
CN1CCN(c2ccc(NC(=O)c3ccc([N+](=O)[O-])o3)cc2Cl)CC1,x,u,-1%,9%
Cc1ccc2c(/C=C/c3c[nH]c4ccccc34)ccnc2c1C,x,11µM*,x,x
N#Cc1ccc(NC(=O)Nc2cccc(C#N)c2)cc1,1%,-1%,0%,32µM*
O=C(c1ccc(F)cc1)c1cc2ccc(O)cc2oc1=O,x,3%,0%,2%
CN(NS(=O)(=O)c1ccc(Br)cc1)c1nc(C(F)(F)F)nc2ccccc12,0%,-1%,0%,16µM*
COCc1c(C(=O)NC2CCCCC2)cnn1-c1nccc(-c2cc(C)sc2C)n1,x,x,x,1%
SMILES,Epigenetic derep,Vif-A3G inh,Vif-A3F inh,PINK1 modulator
COc1ccc(-n2ccc(-c3sc(NCc4cc(OC)c5c(c4)OCO5)nc3C)n2)cc1,x,x,x,0%
CCOC(=O)/C=c1/s/c(=C/c2ccc3cc(OC)ccc3c2)c(=O)n1CC(=O)NCC1CCCO1 (stereo unspecified),x,0%,7.1µM*,5%
Cc1c(N2C(=O)/C(=C/c3ccc(N(C)C)cc3)N(C)C2=S)c(=O)n(-c2ccccc2)n1C,x,u,10µM*,1%
O=C(Nc1nnc(-c2ccc3c(c2)CCCC3)o1)c1ccc(Cl)cc1Cl,-1%,1%,-30%,0%
COc1cccc(O)c1CN1CCC2(CC1)c1ccccc1[C@@H](NC(=O)c1ccsc1)[C@@H]2OC,x,x,x,-1%
CCN(Cc1ccncc1)Cc1ccc2c(c1)CN(C(=O)c1ccc(OC)cc1)CCO2,x,x,x,-1%
CCCOC(=O)/C(=C\c1ccc([N+](=O)[O-])o1)NC(=O)c1ccccc1,0%,u,7.1µM*,1%
CC(C)Cc1nc2cc(NS(=O)(=O)N(C)C)cc(C(=O)N3CCOc4ccccc4C3)c2n1C,x,x,x,0%
CN(C)c1ccc(/C=C2\SC(N3CCCCC3)=NC2=O)cc1,x,u,22µM*,0%
Cc1ccc(Nc2nc(Cl)c(C=O)s2)cc1Cl,u,u,22µM*,5%
COC1=C/C(=C/c2c(N)n3c(nc2=O)sc2cc(S(C)(=O)=O)ccc23)C=CC1=O,-1%,u,u,1%
CC(=O)Nc1ccc(Br)c2ccccc12,3%,-15%,6%,-1%
CCN(CC)c1ccc(/C=C/c2ccnc3ccccc23)cc1,x,11µM*,x,10%
CS(=O)(=O)N1N=C(c2cccs2)CC1c1ccccc1O (stereo unspecified),0%,-12%,u,8%
CC(C)(C)n1ncc2c(=O)n(Cc3ccc(Cl)c(SC(F)(F)F)c3)cnc21,x,-1%,x,x
O=C1Nc2ccc(Br)cc2C12NNc1ccccc1O2 (stereo unspecified),18µM*,u,u,-1%
O=C(Nc1cccc(Cl)c1)Nc1nnc(-c2ccncc2)s1,1%,1%,-25%,7.1µM*
CC(C)n1nc(C(=O)Nc2nnc(SCc3c(Cl)cccc3Cl)s2)c2ccccc2c1=O,1%,0%,-5%,5.6µM*
COc1ccc([N+](=O)[O-])cc1NC(=O)CSCc1ccc(Br)cc1,-3%,-1%,5%,4%
COc1ccc(CNC(=O)CSc2ncc3c(n2)-c2cc(Cl)ccc2N(Cc2ccccc2)S3(=O)=O)cc1,3%,1%,8%,0%
O=C(Nc1ccccn1)c1cc2cc([N+](=O)[O-])ccc2s1,-1%,-5%,3%,2%
COc1ccc(CN2CCOc3ccc(CN4CCC(Oc5cccnc5)CC4)cc3C2)cc1,x,x,x,-1%
COc1cc(/C=C(\C#N)c2nc3ccccc3[nH]2)ccc1OCc1ccccc1F,13%,u,22µM*,u
CC(C)/C=C1\CC/C(=C\c2ccc(N(C)C)cc2)C1=O,2%,-5%,u,17%
COc1ccc2cc(CNCc3ccccc3Cl)c(N3CCCC(CO)C3)nc2c1 (stereo unspecified),x,x,x,0%
O=C(Nc1nnc(-c2ccc3c(c2)CCCC3)o1)c1c(F)cccc1F,0%,-5%,25µM*,1%
Cc1ccc(NC(=O)CSc2ccccc2NC(=O)c2cccc(Cl)c2)cc1Cl,0%,-61%,11µM*,1%
CCN(CC)CCN(C(=O)/C=C/c1cccs1)c1nc2ccc(F)cc2s1,x,0%,-16%,11%
COc1ccc(Cl)cc1NC(=O)c1cccc([N+](=O)[O-])c1O,x,2%,2%,22µM*
